Bioassay records (PubChem)
Only some compounds are listed: those with a hit (about 4.1% of all), similar ones and a draw of the others.
hcDAF-12 act – activators of H. contortus DAF-12 nuclear receptor | HEK293 hcDAF-12 lit1-tk-luc reporter, luminescence; 0% DMSO, 100% Δ7-dafachronic acid | activation, % at 6.8 µM | 370,000 compounds, 1.4% hits;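 active means activation above the mean of all tested compounds plus 3 SD, cut at about 5.5% in these data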;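 further: 100% = response to 3 µM Δ7-dafachronic acid high control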
hgDAF-12 ag – hgDAF-12 agonism, primary luciferase screen; HEK293 GAL4-hgDAF12 UAS-luciferase reporter, agonist luminescence; normalized to butyrate control; activation, % at 6.8 µM; 370,000 compounds, 1.8% hits;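 active means activation above a cutoff set at the mean of all screened compounds plus 3 SD, cut at about 10% in these data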;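 further: 0% = DMSO wells and 100% = sodium butyrate wells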
DAX1 inh-1 – NR0B1 (DAX1) inhibition. P51843. HEK293 Gal4-DAX1 luciferase reporter, luminescence. inhibition, % at 6.75 µM. 340,000 compounds, 0.99% hits. AID 504766;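 active means inhibition above the mean over all tested compounds plus 3 SD, cut at about 4.2% in these data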;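 further: 0% = DAX1-transfected cells with DMSO and 100% = empty-vector control cells with DMSO; inhibition shows as a rise in luminescence from relieved DAX1 repression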
Target sequence (P51843 207-470 limits assumed): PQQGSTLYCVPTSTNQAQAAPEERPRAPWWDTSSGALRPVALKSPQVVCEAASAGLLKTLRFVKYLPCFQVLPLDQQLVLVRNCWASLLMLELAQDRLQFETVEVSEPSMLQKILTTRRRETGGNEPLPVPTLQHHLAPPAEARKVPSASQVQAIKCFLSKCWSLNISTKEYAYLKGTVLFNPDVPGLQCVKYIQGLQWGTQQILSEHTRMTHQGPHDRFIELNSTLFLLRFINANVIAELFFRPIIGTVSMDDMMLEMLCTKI
ssDAF-12 act – S. stercoralis DAF-12 activation, primary screen; HEK293 ssDAF-12/GRIP1 lit1-tk-luc reporter, luminescence; % of 3 µM dafachronic acid response; activation, % at 6.8 µM; 370,000 compounds, 1% hits;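 active means activation above the mean over all tested compounds plus 3 SD, cut at about 0.9% in these data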;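 further: 0% = DMSO-only wells and 100% = 3 µM delta7-dafachronic acid wells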
DAX1 inh-2 – blocks DAX1 repression of SF-1 activated StAR promoter | HEK293T StAR-luciferase reporter, SF-1/DAX-1 repression relief | inhibition, % at 6.8 µM | 370,000 compounds, 1.1% hits;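 active means inhibition above the mean over all tested compounds plus 3 SD, cut at about 3.6% in these data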;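 further: 0% = DAX-1 cells with DMSO and 100% = cells lacking DAX-1 with DMSO; higher inhibition means more luminescence from relief of DAX-1 repression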
* hit, by the source's call; nt = no result given.

SMILES	hcDAF-12 act	hgDAF-12 ag	DAX1 inh-1	ssDAF-12 act	DAX1 inh-2
C[C@H]1C2CC(OC(=O)Nc3ccc4c(c3)OCO4)C(C2)[C@H]2CCCCN21 (some centres not stated)	1.2	-0.8	nt	-0.2	-0.2
O=C(CNC(=O)c1ccccc1Cl)OC1CCOC1=O (configuration not stated)	-1.1	0.1	1.1	-1.1	-0.5
COc1ccc(C2NCCc3c2[nH]c2ccccc32)cc1CSc1nc2ccccc2s1 (configuration not stated)	5.7*	2.0	-0.1	0.5	0.6
c1cncc(-c2nc3ccccc3[nH]2)c1	3.1	4.5	0.7	-0.6	0.7
O=C(c1ccco1)N1CCN(C(=O)c2cc(Cl)nc3ccccc23)CC1	2.2	0.9	-0.4	1.2*	-0.4
CN(Cc1c(F)cccc1Cl)C(=O)CCc1c[nH]c2ccccc12	-0.3	0.5	6.2*	-1.3	0.0
Cc1ccc(-c2cc3nc(-c4ccco4)cc(N4CCN(Cc5ccoc5)CC4)n3n2)cc1	0.4	1.2	nt	-1.2	nt
C=C1CCC2C(C)(C)CCC[C@]2(C)[C@H]1CC1=C(O)C(=O)C(CO)=CC1=O (some centres not stated)	-6.3	-13.7	nt	-1.4	-7.0
CCSc1nnc(NC(=O)CC(C)C)s1	1.2	1.6	6.4*	-2.0	0.7
CCCCc1ccccc1NC(=S)NC1CCCC1	-0.9	-0.9	-0.3	-0.7	0.1
COc1ccc(CNC(=O)[C@@H](NC(=O)C2CCN(C(=O)[C@@H](N)CCSC)CC2)C(C)C)cc1	-0.8	-2.5	5.9*	-1.0	0.2
COc1cccc(COc2ccc3ccc(=O)oc3c2)c1	0.2	9.6	2.5	1.0*	0.5
C[C@H](O)[C@@H]1CN2CCc3ccc(N4CCOCC4)cc3[C@@H]2C[C@@H]1N(C)C(=O)c1cccc(Cl)c1	-2.0	-2.1	nt	-0.7	-0.6
COc1ccc(OC)c(NC(=O)CSc2nncc(=O)n2N)c1	-0.9	-1.0	0.5	0.9*	1.3
COC(=O)[C@]12C[C@H](CC(=O)N3CCSCC3)C(=O)N(Cc3cccc4ccccc34)C1=C[C@H](C(C)C)O[C@@H]2C1CC1	-1.3	3.7	nt	-1.3	-0.9
CN(C=O)c1ccc(CSc2ccccc2)cc1	5.5	11.8*	0.1	-0.7	0.7
c1ccc(-c2csc3ncn4nnnc4c23)cc1	-1.4	1.3	-0.1	1.0*	0.8
Cn1c(-c2ccccc2)cccc1=O	1.4	0.6	1.2	1.3*	-0.1
Cc1c(Cc2c(C)n(C)n(-c3ccccc3)c2=O)c(=O)n(-c2ccccc2)n1C	0.5	1.4	0.6	0.2	0.1
COc1ccc(CCN2CN(S(=O)(=O)c3ccc(C)cc3)c3nc4ccccc4nc32)cc1OC	0.8	-2.0	0.5	-1.2	0.0
Cc1noc(C)c1-c1nc(CS(=O)(=O)c2ccc(Cl)cc2)no1	0.1	2.3	-0.9	-1.6	-0.1
Cc1ccc(NC(=O)NCC2CCN(Cc3cccc(Cl)c3)CC2)cc1Cl	-0.8	2.9	0.8	1.7*	0.5
Cc1ccc(-c2nnc(-c3ccccc3)c(-c3ccccc3)n2)cc1	2.0	0.4	0.3	-0.6	-0.1
CN(C)/C=N/c1cnc(C(=O)c2ccc(Cl)cc2)n1C	6.4*	12.3*	3.0	0.2	2.9
COC(=O)C1CN(Cc2ccc(Cl)cc2)CCS(=O)(=O)N1Cc1cn(Cc2ccc(OC)cc2)nn1 (configuration not stated)	-1.7	2.5	nt	-1.0	-0.8
SMILES	hcDAF-12 act	hgDAF-12 ag	DAX1 inh-1	ssDAF-12 act	DAX1 inh-2
Cc1cccc2nc(CSc3ccc(Cl)cc3)cn12	2.1	12.1*	1.5	-0.7	4.2*
O=C(c1cc(F)c(F)c(F)c1F)N1CCN(Cc2ccc3c(c2)OCO3)CC1	-0.7	-3.4	-1.0	-1.4	-0.4
Cc1cc(C(=O)N/N=C/c2ccc([N+](=O)[O-])cc2)c(C)o1	-1.0	11.0*	0.6	-0.8	-1.0
CCOC(=O)/C(C#N)=C\c1cn(C)c2ccccc12	-1.0	-1.9	-0.2	-1.1	0.5
CSCc1ccc(C(=O)OCc2nc3ccccc3s2)o1	6.2*	11.7*	1.3	-0.3	1.1
Cc1cccc(-c2ccc3[nH]c4c(c3c2)CCN2C[C@H]3[C@H](C)ON(C)[C@H]3C[C@@H]42)c1	0.1	1.3	-0.6	-0.9	-1.0
C/C(=N/NC(=O)c1ccoc1C)C12CC3CC(CC(C3)C1)C2	4.5	12.5*	1.2	0.7	2.7
COc1cccc(NC(=O)c2cnc(SC)nc2)c1	4.3	2.8	0.5	1.3*	-0.5
COC(=O)[C@]1(C)CN(C(=O)OC(C)(C)C)C2=C1C(=O)C[C@](C)(C(=O)OC(C)(C)C)C2	-0.3	-2.1	nt	-0.4	-1.2
Cc1ccccc1Cn1cc(COC(=O)NCCc2ccccc2)nn1	-1.5	1.3	nt	-1.9	0.5
Cc1ccsc1/C=N/NC(=O)CNC(=O)c1ccc(S(=O)(=O)N2CCOCC2)cc1	-0.4	-0.2	1.3	-1.8	0.5
COc1cc(C(=O)Nc2ccc3ccccc3c2)cc(OC)c1OC	0.9	4.8	nt	-0.6	-1.2
CCN(CC)S(=O)(=O)c1ccc(-c2cn3cc(Cl)ccc3n2)cc1	-1.5	4.7	-0.9	-0.3	-0.9
CC(C)CNS(=O)(=O)CC1NCc2cc3c(cc21)OCO3 (configuration not stated)	-2.3	0.1	nt	-0.8	-0.6
CCOc1ccc(NC(=S)NCCCc2ccccc2)cc1	0.3	1.7	0.2	-1.4	-0.4
COC(=O)c1n[nH]c2ccccc12	6.2*	2.1	0.1	1.0*	1.1
O=C(Nc1cccc(-c2cn3c(n2)SCC3)c1)c1ccc2ccccc2n1	4.3	12.1*	-0.8	0.4	2.9
COc1ccc(CCNC(=O)c2cc(-c3ccncc3)nc3c(Cl)cccc23)cc1OC	0.8	1.1	2.0	-1.8	0.1
Cc1ccc(-c2nc3ccc(Cl)cn3c2CC(C)(C)C)cc1	-0.2	3.0	-0.2	-0.7	0.7
Nc1n[nH]c(N)c1N=Nc1ccc(Cl)cc1	1.9	13.2*	-1.5	-1.5	0.4
c1ccc(-c2nc3ccccc3[nH]2)nc1	5.3	10.4	0.6	1.3*	2.6
O=C(OCC(F)(F)F)c1cccc(COc2ccc3ccccc3c2)c1	6.1*	14.6*	-4.7	0.4	5.6*
CC(C)CN=C(NS(=O)(=O)c1ccccc1)C(Cl)(Cl)Cl	-3.1	-0.7	-1.1	-1.7	-0.9
O=C(COc1cccc([N+](=O)[O-])c1)NN1C(=O)c2ccccc2C1=O	1.6	1.2	1.4	-1.3	0.2
CCCc1cc(=O)[nH]c(SCC(=O)NN(c2ccccc2)c2ccccc2)n1	-1.6	2.4	0.4	-1.1	-0.8
O=C(O)c1cncc(SCc2ccccc2)n1	3.3	1.9	0.5	-1.1	0.1
O=C(O)c1ccccc1-c1ccccc1C(=O)Nc1ccc2c(c1)CCC2	-0.6	0.9	0.2	-1.4	0.0
O=C1NC(c2ccc(Cl)cc2)=COc2ccccc21	-0.1	-1.9	0.8	0.3	1.1
